Measurements from PubChem BioAssay (EPA / NIEHS).
Results filed as inconclusive are left out. The source made the active and inactive calls. How the source made its calls: active means hit-call score of the fitted dose curve at least 0.9, where 1 is the maximum; inconclusive means response in the unintended direction; inactive means score below 0.9.

Test: ATG_GAL4_TRANS: Attagene TRANS-FACTORIAL HepG2 Assay for GAL4 (Internal Marker) (AID 2282976)
Conditions: HepG2 Attagene TRANS GAL4 internal marker reporter
Protocol: ATG_TRANS is a cell-based, multiplexed-readout assay that uses HepG2, a human liver cell line, with measurements taken at 24 hours after chemical dosing in a 24-well plate.ATG_GAL4_TRANS is one of 30 assay component(s) measured or calculated from the ATG_TRANS assay. It is designed to make measurements of mRNA induction, a form of inducible reporter, as detected with fluorescence intensity signals by Reverse transcription polymerase chain reaction (RT-PCR) and Capillary electrophoresis technology.Data from the assay component ATG_GAL4_TRANS was analyzed into 1 assay endpoint. This assay endpoint, ATG_GAL4_TRANS, was analyzed in the positive analysis fitting direction relative to DMSO as the negative control and baseline of activity. Using a type of inducible reporter, measures of mRNA for gain-of-signal activity can be used to understand the background control at the transcription factor-level as they relate to the gene . Furthermore, this assay endpoint can be referred to as a secondary readout, because this assay has produced multiple assay endpoints where this one serves a background control function. To generalize the intended target to other relatable targets, this assay endpoint is annotated to the background measurement intended target family, where the subfamily is baseline control.
Human liver HepG2 cells are transiently transfected with multiple reporter transcription units (MRTUs) in 6-well plates using FuGene 6 reagent (Roche; 3 ml FuGene/1 mg DNA). The MRTU constructs are regulated by a cis-regulating element (promoter). […] A major difference between the CIS and TRANS system is that in CIS activities of endogenous TFs are measured, whereas the TRANS assay evaluates changes in activities of exogenous, chimeric NR-Gal4 proteins. […] At the end of 24 hour incubation, total RNA was isolated using TriZol reagent (Invitrogen). The isolated RNA is then reverse-transcribed using oligo(dT) primer and Mo-MLV reverse transcriptase (Invitrogen) with DNAse I (Ambion) treatment for 30 min. The one-tenth of the produced cDNA was amplified by PCR using Taq DNA polymerase (Invitrogen) and two reporter sequence-specific primers. The PCR products were fluorescently labeled by primer extension with 6-arboxyfluorescein (6-FAM) 5'-labeled reporter sequence-specific primer (2 min at 95 C, 20 s at 68 C and 10 min at 72 C) and these products were digested with 5U of HpaI (New England Biolabs) for 2h at 37 C. The fragments were purified using Qiaquick PCR columns (Qiagen), analyzed on an ABI 3130xL genetic analyzer (Applied Biosystems) with peak positions identified by using a set of X-rhodamine (ROX)-labeled MapMarker1000 molecular weight standards (BioVentures). The raw capillary electrophoresis data was processed using Attagraph software (Attagene).

Row | Compound | outcome
1 | Cc1ccccc1N | inactive
2 | CC1(C)CCC(Cc2ccc(Cl)cc2)C1(O)Cn1cncn1 (stereo not given) | inactive
3 | O=C(NCO)NCO | inactive
4 | ClCC(Cl)CCl | inactive
5 | Cc1cc(=O)[nH]o1 | inactive
6 | BrCCBr | inactive
7 | CC(Br)C(=O)O (stereo not given) | inactive
8 | CN(C)P(=O)(N(C)C)N(C)C | inactive
9 | CCC[CH2][Sn]([Cl])([Cl])[Cl] | inactive
10 | N#Cc1ccccn1 | inactive
11 | O=C(O)C(F)(F)C(F)(F)C(F)(F)C(F)(F)C(F)(F)C(F)(F)F | inactive
12 | CC(C)C1CCC(Cc2ccc(Cl)cc2)C1(O)Cn1cncn1 (stereo not given) | inactive
13 | CC1(C)Cc2cccc(O)c2O1 | inactive
14 | Cn1sc(Cl)cc1=O | inactive
15 | CCc1ccccc1N | inactive
16 | N#CCc1ccc(Cl)cc1 | inactive
17 | CCC1(c2ccc(N)cc2)CCC(=O)NC1=O (stereo not given) | inactive
18 | CC(=[OH+])/C=C(/C)[O-].CC(=[OH+])/C=C(/C)[O-].CC(=[OH+])/C=C(/C)[O-].[Fe] | inactive
19 | ClC1(Cl)C2(Cl)C3(Cl)C4(Cl)C(Cl)(Cl)C5(Cl)C3(Cl)C1(Cl)C5(Cl)C24Cl (stereo not given) | inactive
20 | C=CC(=O)N(C)C | inactive

Row | Compound | outcome
21 | C=CC#N | inactive
22 | O=C1CCCN1 | inactive
23 | C=C(C)C#N | inactive
24 | NC(=S)Nc1ccccc1 | inactive
25 | O=c1[nH]c(=O)[nH]c(=O)[nH]1 | inactive
26 | O=C(Nc1ccc2[nH]ccc2c1)c1cc2cc(F)ccc2n1Cc1cccc(F)c1 | inactive
27 | Nc1ncc([N+](=O)[O-])s1 | inactive
28 | CCCCCCCCSC(=O)Oc1cc(Cl)nnc1-c1ccccc1 | inactive
29 | COc1cc(OC)nc(NC(=O)NS(=O)(=O)c2ncccc2C(=O)N(C)C)n1 | inactive
30 | O=C1C2(Cl)C3(Cl)C4(Cl)C(Cl)(Cl)C5(Cl)C3(Cl)C1(Cl)C5(Cl)C24Cl (stereo not given) | inactive
31 | ClC1=C(Cl)[C@]2(Cl)[C@@H]3[C@@H](Cl)[C@@H](Cl)C[C@@H]3[C@@]1(Cl)C2(Cl)Cl | inactive
32 | C[C@]12CC[C@H](O)CC1=CC[C@@H]1[C@@H]2CC[C@]2(C)C(=O)CC[C@@H]12 | inactive
33 | Clc1nc(Cl)nc(Cl)n1 | inactive
34 | Nc1ccc(Cl)cc1C(=O)c1ccccc1 | inactive
35 | C[C@@H](Oc1ccc(Cl)cc1Cl)C(=O)O | inactive
36 | CCOC(=O)/C=C(C)/C=C/C[C@@H](C)CCCC(C)C | inactive
37 | NNC(=S)NN | inactive
38 | CCCCCCCCc1ccc(O)cc1 | inactive
39 | CCc1ccccc1C | inactive
40 | O=C1C(Cl)=C(Cl)C(=O)c2ccccc21 | inactive
